This passage reports sensor-assay potency score (higher = more potent) results from the OligoGym collection.
Note: reference of the scale not given here.

The target of the first test is LUC7L2. The test can be described thus: pooled miR-30 sensor sort-seq; sequence = guide strand. The conditions noted are these: shRNA.
For the sequence TTTGGATCGAGTTCTCCTCTTG, the sensor-assay potency score (higher = more potent) was -0.398. Same read-out and setting: with TTGCATACTCTGTCATCACTGA the figure was 0.248; with TTAACTCATGAACACGTTCTGC, -0.686. As for TTTGCTGCTACTTCAGCACTAA, the sensor-assay potency score (higher = more potent) was -0.0299. Still for that read-out and setting: with TCTCTTGAACTCCTGTCTCTGT the figure was -0.457; with TAGAACATCCTGAACATAGCAA, 0.289. On the same count and under the same terms, to TACTTCATCCATTACTTTCTGG belongs -0.257; to TAATCTCTTCTTGAGTTTCTGC, -0.17.

With TGTCTCTGTCACATGATGCTAA, the sensor-assay potency score (higher = more potent) was -0.366.

With TTGGATCGTTCTCTGCTCCTAT, the sensor-assay potency score (higher = more potent) came to 0.469. On to TTGAGAAGGTGACTCTTGCATA, for which the sensor-assay potency score (higher = more potent) is -0.354.

The target in a further test is LY6K. The description is as above. The conditions noted are these: shRNA.
On to TCTCTCACAAACATGACACCAC, for which the sensor-assay potency score (higher = more potent) is 0.0962. For TCTTTGAACACTGATGAGTTGA, the sensor-assay potency score (higher = more potent) was -0.353. Still for that read-out and setting: with TTGAACACTGATGAGTTGATAG the figure was -0.979. Still for that read-out and setting: with TTTCTCTCTCACAAACATGACA the figure was -1.23. On the same count and under the same terms, to TCTCCATCGCTGCACAACCAGC belongs -1.92; to TAATGCAACAGGTGACAACGGT, -0.099; to AAACATGACACCACACTCTATT, -0.883. With TATTCTTTGAACACTGATGAGT, the sensor-assay potency score (higher = more potent) was -0.623. On the same count and under the same terms, to TCTATTGTCACCCTCGTCCGTT belongs -0.102; to AATTTTACAACACTTGAGGTAA, -0.3; to TTGGCGTCTGTCCACACCCGCG, -1.54. As for TAGCGAATTTTACAACACTTGA, the sensor-assay potency score (higher = more potent) is -0.625.

The target of another test is LY96. The description is as above. The conditions noted are these: shRNA.
Consider TATAATTGCTTTAAATCTCTCC, for which the sensor-assay potency score (higher = more potent) was 0.0244.

With TTGTTGTATTCACAGTCTCTCC, the sensor-assay potency score (higher = more potent) is -1.2. As to TAAATCTCTCCTTGGAATGTAG, the sensor-assay potency score (higher = more potent) is -0.351. Still for that read-out and setting: with TTCAACAACACATTTGTATTTT the figure was -1.05; with TAGGTGTATGAAATACTTGCAT, -0.275.

TTGTATTCACAGTCTCTCCCTT returned a sensor-assay potency score (higher = more potent) of 0.102. In the case of TGTATGAAATACTTGCATCGGA, the sensor-assay potency score (higher = more potent) is -0.274. TTGCTTTAAATCTCTCCTTGGA showed a sensor-assay potency score (higher = more potent) of 0.126. Same read-out and setting: with TAGGATGACAAACTCCAAGCAA the figure was -0.085; with AATAGCTTCAACAACACATTTG, -1.65; with AATTGCTTTAAATCTCTCCTTG, -0.268.

For the sequence TAATCGTCATCAGATCCTCGGC, the sensor-assay potency score (higher = more potent) was -0.407.

A further test addresses LYPD3. The description is as above. The conditions noted are these: shRNA.
Take TCATCTGCTTTCTGCACGCAGC: the sensor-assay potency score (higher = more potent) was -1.43. Same read-out and setting: to TCTTGTTCGGGGAGCATCCGTC belongs -0.769. The same measure, in the same setting: to TTCATCCTGGACACAGCCCCGG belongs -0.847.
